Common to all, as to test: qHTS profiling for inhibitors of Plasmodium falciparum proliferation (AID 504749); also: nearly all actives have a fitted effect of over 60% in size
Conditions in all cases: P. falciparum in erythrocytes, SYBR Green DNA, 72 h; series mostly up to 28.7 µM

In one test the test system is AA1029. The gist of the method:
(§1)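 P. falciparum-infected erythrocytes (0.3% parasitemia, 2.5% hematocrit) incubated with compound 72 h at 37 C, 5% CO2. Parasite DNA detected by SYBR Green after lysis, overnight at room temperature; normalised to 0.29 uM artemisinin and DMSO.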

The test system of the next test is AS120. The gist of the method:
as §1

The next test relates to ATS189. The gist of the method: as §1
The test system of the next test is ATS95. The gist of the method:
as §1

The next test concerns C2A. The gist of the method:
as §1

A further test concerns CP185. In short, it runs like this: as §1
The test system of the next test is CP192. The gist of the method:
as §1

In another test the test system is CP194. In short, it runs like this:
as §1

Another test has as its system CP201. In short, it runs like this:
as §1

In the next test the test system is CP211. In short, it runs like this: as §1
A further test has as its system CP215. In short, it runs like this:
as §1

The test system of another test is CP238. In short, it runs like this:
as §1

The next test concerns CP250. In short, it runs like this:
as §1

In another test the test system is CP252. The gist of the method:
as §1

The test system of a further test is CP191. In short, it runs like this:
as §1

Another test deals with CP203. The gist of the method: as §1
In another test the test system is CP217. In short, it runs like this: as §1
For a further test, the system named is CP237. In short, it runs like this: as §1
In another test the test system is CP247. In short, it runs like this: as §1

We go through 18 compounds from PubChem BioAssay (NCATS).

Inconclusive results are not listed. Calls of active or inactive are those of the source. Calls follow the shape of the dose curve; as a rule, active = well fitted inhibition curve with a large enough effect; inconclusive = small, poorly fitted or top-dose-only effect; inactive = flat fitted curve, though single readings scatter.
Potency is read from the fitted curve at half-maximal effect.

Take `C#C[C@]1(O)CC[C@@H]2[C@H]3CCC4=CC(=O)CC[C@H]4[C@H]3C(=C)C[C@@]21CC`: the Potency result with AA1029, in the test on AS120, in the test on ATS189, in the test on ATS95, in the test with C2A and with CP185 was “inactive” in each case. For the same compound, the Potency result in the test on CP238, in the test on CP250 and in the test with CP252 was “inactive” in each case. Also, the Potency was 379 nM (active) with CP192; 536 nM (active) in the test on CP194; 478 nM (active) with CP201; 478 nM (active) with CP211; 478 nM (active) with CP215.
Turning to `Cc1cc(C)c(NC(=O)C[C@H](CC(=O)O)c2cccc3ccccc23)c(C(=O)N2CCC3(CCCC3)CC2)c1`, the Potency result in the test with AA1029, in the test with AS120, with ATS189, with ATS95, in the test with C2A and in the test on CP185 was “inactive” throughout. Also, the Potency result with CP191, with CP192, in the test with CP194, with CP201, in the test with CP203 and with CP211 was “inactive” throughout. Also, the Potency entry in the test with CP215, in the test with CP217, in the test with CP237, in the test with CP238, with CP247 and in the test with CP250 was “inactive” each time. In the test on CP252, the Potency result was “inactive”.
As to `CC(C)OC(=O)Nc1ccc2nc(-c3cscn3)[nH]c2c1`, the Potency entry with AA1029, in the test on AS120, in the test on ATS189, with ATS95, with CP185 and with CP191 was “inactive” throughout. Also, the Potency entry in the test with CP192, in the test on CP194, in the test with CP201, in the test on CP203, in the test on CP211 and with CP215 was “inactive” each time. For the same compound, the Potency result in the test with CP217, in the test on CP237, in the test with CP238, with CP250 and in the test on CP252 was “inactive” in each case.
For the compound `O=C(O)CCC/C=C\C[C@@H]1[C@@H](/C=C/[C@@H](O)COc2cccc(C(F)(F)F)c2)[C@H](O)C[C@@H]1O`, the Potency result in the test with AA1029, in the test with AS120, with ATS189, in the test with ATS95, with C2A and with CP185 was “inactive” throughout. Moreover, the Potency entry in the test with CP191, in the test with CP194, in the test with CP201, in the test with CP203, with CP211 and with CP215 was “inactive” each time. Moreover, the Potency result in the test with CP217, with CP237, in the test with CP238, in the test on CP247, in the test with CP250 and with CP252 was “inactive” throughout.
Regarding `CN(C)CCOc1ccc(/C(=C(/CCCl)c2ccccc2)c2ccccc2)cc1`, the Potency entry with AA1029, in the test with AS120, in the test with ATS189, in the test on C2A, in the test on CP185 and in the test on CP191 was “inactive” throughout. For the same compound, the Potency entry in the test on CP192, in the test on CP194, in the test with CP201, with CP203, in the test on CP211 and with CP215 was “inactive” throughout. The Potency entry in the test on CP217, in the test with CP237, in the test with CP238, in the test on CP247, in the test on CP250 and in the test with CP252 was “inactive” in each case.
Regarding `CC/C=C\C/C=C\C/C=C\CCCCCCCC(=O)O`, the Potency result in the test on AA1029, in the test on AS120, with ATS189, in the test with C2A, in the test on CP185 and in the test with CP192 was “inactive” each time. Besides, the Potency entry in the test on CP194, with CP201, in the test with CP203, in the test with CP211, with CP215 and with CP217 was “inactive” in each case. Further, the Potency result in the test on CP237, in the test with CP238, with CP247, in the test on CP250 and in the test with CP252 was “inactive” in each case.
Regarding `C/C(=C\C(=O)OCCCCCCCCC(=O)O)C[C@@H]1OC[C@H](C[C@@H]2O[C@H]2[C@@H](C)[C@H](C)O)[C@@H](O)[C@H]1O`, the Potency with CP194 was 135 nM (active).
For `CC1CCC(NC(=O)N(CCCl)N=O)CC1` (stereo unspecified), the Potency entry in the test with AA1029, with AS120, in the test on ATS189, in the test with ATS95, in the test on C2A and in the test with CP185 was “inactive” each time. The Potency entry with CP191, in the test on CP192, with CP194, in the test on CP201, with CP203 and in the test on CP211 was “inactive” in each case. The Potency result with CP215, in the test on CP217, in the test on CP237, in the test on CP238, in the test on CP247 and with CP250 was “inactive” throughout. In the test with CP252, the Potency result was “inactive”.
`CC(C)=CCC/C(C)=C/C=C/C(C)=C/C=C/C(C)=C/C=C/C=C(C)/C=C/C=C(C)/C=C/C=C(\C)CCC=C(C)C`: the Potency entry with AA1029, with ATS189, with ATS95, in the test with C2A, in the test with CP185 and with CP192 was “inactive” each time. Besides, the Potency entry with CP194, in the test with CP201, with CP203, with CP211, in the test on CP215 and in the test on CP217 was “inactive” each time. The Potency result in the test with CP238, in the test on CP247, in the test with CP250 and in the test with CP252 was “inactive” throughout.
Turning to `NC(=O)CC[C@@H]1NC(=O)[C@H](Cc2ccccc2)NC(=O)[C@H](Cc2ccc(O)cc2)NC(=O)[C@@H](N)CSSC[C@@H](C(=O)N2CCC[C@H]2C(=O)N[C@@H](CCCN=C(N)N)C(=O)NCC(N)=O)NC(=O)[C@H](CC(N)=O)NC1=O`, the Potency entry in the test with AA1029, in the test with ATS95, in the test on C2A, in the test on CP185, with CP192 and in the test on CP194 was “inactive” throughout. In addition, the Potency result with CP201, with CP203, in the test with CP211, in the test with CP215, in the test on CP217 and with CP237 was “inactive” throughout. Also, the Potency entry with CP238, with CP247, in the test with CP250 and with CP252 was “inactive” in each case.
`O=C(O)CCC/C=C\C[C@@H]1[C@@H](/C=C/[C@@H](O)COc2cccc(Cl)c2)[C@H](O)C[C@@H]1O`: the Potency result with AA1029, in the test on AS120, with ATS189, in the test with ATS95, with C2A and in the test with CP185 was “inactive” throughout. Moreover, the Potency entry with CP191, in the test with CP192, in the test with CP194, in the test on CP201, in the test on CP203 and in the test with CP211 was “inactive” each time. Further, the Potency result with CP215, in the test on CP217, in the test on CP237, in the test with CP238, in the test with CP247 and in the test with CP250 was “inactive” each time. In addition, in the test on CP252, the Potency result is “inactive”.
Turning to `CN1C(C(=O)Nc2ccccn2)C(=O)c2sc(Cl)cc2S1(=O)=O` (stereo unspecified), the Potency entry with AA1029, in the test with AS120, in the test on ATS189, with ATS95, in the test on C2A and in the test on CP185 was “inactive” each time. Besides, the Potency result in the test with CP191, in the test on CP192, with CP194, in the test on CP201, with CP203 and with CP211 was “inactive” throughout. For the same compound, the Potency result in the test with CP215, in the test with CP217, in the test on CP238, in the test with CP247, in the test on CP250 and in the test on CP252 was “inactive” throughout.
`C[C@@](Cc1ccc(O)c(O)c1)(NN)C(=O)O`: the Potency result in the test on ATS189, in the test on ATS95, in the test with C2A, with CP185, in the test with CP191 and with CP192 was “inactive” each time. The Potency result in the test on CP194, in the test on CP201, in the test with CP203, with CP211, in the test on CP215 and in the test with CP217 was “inactive” in each case. Besides, the Potency entry in the test on CP238, in the test with CP247, in the test on CP250 and in the test on CP252 was “inactive” each time.
As for `CN(C)c1ccc(C(=C2C=CC(=[N+](C)C)C=C2)c2c(O)c(S(=O)(=O)[O-])cc3cc(S(=O)(=O)O)ccc23)cc1`, the Potency entry in the test on AA1029, in the test on AS120, in the test with ATS189, with ATS95, in the test on C2A and in the test on CP185 was “inactive” in each case. Besides, the Potency result with CP191, in the test with CP192, in the test on CP194, in the test with CP201, with CP203 and in the test on CP211 was “inactive” in each case. The Potency entry in the test on CP215, with CP217, with CP237, in the test with CP238, in the test on CP247 and in the test on CP250 was “inactive” each time. Moreover, in the test with CP252, the Potency result is “inactive”.
On to `COC(=O)c1ccccc1O`, for which the Potency result with AA1029, in the test with AS120, in the test on ATS189, in the test with ATS95, in the test with C2A and in the test with CP185 was “inactive” in each case. In addition, the Potency entry in the test with CP191, with CP192, with CP194, in the test on CP201, with CP203 and with CP211 was “inactive” throughout. In addition, the Potency entry in the test on CP215, with CP217, in the test with CP237, in the test with CP238, in the test on CP247 and in the test on CP250 was “inactive” throughout. In the test on CP252, the Potency result was “inactive”.
For the compound `O=C(Nc1ccc(O)cc1)c1ccccc1O`, the Potency entry in the test with AA1029, in the test on ATS189, in the test on ATS95, in the test on C2A, in the test on CP185 and with CP191 was “inactive” in each case. For the same compound, the Potency result in the test with CP192, with CP194, in the test with CP201, in the test with CP211, in the test with CP215 and in the test on CP237 was “inactive” in each case. Besides, the Potency entry in the test on CP238, in the test on CP250 and with CP252 was “inactive” in each case.
As to `NC(N)=NCC1COc2ccccc2O1` (stereo unspecified), the Potency entry in the test with AS120, in the test on ATS189, in the test with ATS95, with CP185, in the test on CP192 and in the test with CP201 was “inactive” each time. In addition, the Potency entry in the test with CP203, with CP217, in the test on CP237, in the test on CP238, in the test with CP250 and with CP252 was “inactive” throughout.
Take `Cc1c(C)c2c(c(C)c1OC(=O)CCC(=O)O)CC[C@@](C)(CCC[C@H](C)CCC[C@H](C)CCCC(C)C)O2`: the Potency entry with AA1029, with AS120, with ATS189, with ATS95, in the test with C2A and in the test on CP185 was “inactive” in each case. Moreover, the Potency entry with CP191, in the test on CP192, in the test with CP194, in the test on CP201, in the test with CP203 and in the test on CP211 was “inactive” throughout. In addition, the Potency entry with CP215, in the test with CP217, with CP238, in the test on CP247, in the test on CP250 and in the test with CP252 was “inactive” in each case.
